An excerpt weighted towards active compounds, which were near 3.1% of everything screened.
Vif-A3F inh: blocks the Vif interaction with APOBEC3F | HeLa A3F-eYFP + Vif (tagged APOBEC3F with the HIV-1 protein that degrades it), YFP fluorescence increase | Potency, µM (top dose mostly 46.1 µM), for inactives: at the top dose activity, negative = active | hit rate 0.2% among 390,000; note: potency is the fitted concentration of half-maximal effect; % of control where 0% means no effect; nearly all actives have a fitted effect of over 65% in size
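Fluorescence increase (Ex 488/Em 500-530) after overnight compound treatment at 37 deg C flags inhibition of Vif-driven A3F-eYFP loss in stable HeLa A3F-eYFP/Vif cells seeded overnight beforehand.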
TSHR antagonist: antagonists of human thyroid stimulating hormone receptor | activity change, negative = inhibition, % at 11.5 µM | AID 504810 | TSHR-expressing cells, TSH-stimulated cAMP HTRF, 2 h; active compounds read low | hit rate 0.2% among 330,000;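 active = activity change below a set negative limit, meaning inhibition stronger than a set level, cut at about -70% in these data; inconclusive = activity change between two set negative limits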; note: % is set by controls: 0 for no effect and ±100 for the full control effect
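Antagonism was scored as loss of TSH-driven cAMP in TSHR cells, stimulated with 4nM TSH (EC80) for 2 hours at 37 deg C and detected by homogeneous HTRF competition immunoassay.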
Vif-A3G inh: Vif-A3G binding inhibition; Potency, µM (doses to about 46.1 µM), inactives show at the highest dose activity, negative = active, hits mostly inhibitors; HeLa A3G-eYFP + Vif (tagged APOBEC3G with the HIV-1 protein that degrades it), YFP fluorescence, overnight; hit rate 0.076% among 410,000; AID 602310; note: potency is the fitted concentration of half-maximal effect; % is set by controls: 0 for no effect and ±100 for the full control effect; nearly all actives have a fitted effect of over 60% in size
Target sequence (Q9HC16 whole entry, looked up): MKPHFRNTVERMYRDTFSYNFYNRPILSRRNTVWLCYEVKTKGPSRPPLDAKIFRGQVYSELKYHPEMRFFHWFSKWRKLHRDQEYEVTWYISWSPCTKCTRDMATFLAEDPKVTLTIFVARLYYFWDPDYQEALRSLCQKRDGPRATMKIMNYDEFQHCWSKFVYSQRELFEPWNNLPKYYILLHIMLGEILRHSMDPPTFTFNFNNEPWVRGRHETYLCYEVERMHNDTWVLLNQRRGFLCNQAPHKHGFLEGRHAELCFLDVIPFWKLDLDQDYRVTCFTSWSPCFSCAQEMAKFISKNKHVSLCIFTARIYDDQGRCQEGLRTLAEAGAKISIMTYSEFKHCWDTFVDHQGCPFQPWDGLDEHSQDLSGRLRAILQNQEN
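Read-out is eYFP fluorescence (Ex 488/Em 500-530) from Vif-expressing HeLa A3G-eYFP cells; more signal means A3G escaped Vif-mediated degradation. Cells plated overnight, compound pinned in, incubated overnight at 37 deg C.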
VDR inh: vitamin D3 receptor (human) inhibition; P11473; hit rate 0.93% among 400,000; Potency, µM, for inactives: max response, negative = inhibition, hits mostly inhibitors; VDR-SRC2-3 peptide fluorescence polarization, 2 h; AID 504847; note: potency is the fitted concentration of half-maximal effect; % is set by controls: 0 for no effect and ±100 for the full control effect
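Signal is fluorescence polarization, reporting how far test compounds block the interaction of VDR with the SRC2-3 coregulator peptide after a 2 h room-temperature incubation.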
PLK1 PBD inh: blocks phosphopeptide binding to human PLK1 polo-box domain. P53350. Plk1 PBD binding of FITC phosphopeptide, fluorescence polarization. Potency, µM, for inactives: max response, negative = inhibition, hits mostly inhibitors. hit rate 2.8% among 360,000; note: potency is the fitted concentration of half-maximal effect; series mostly up to about 57 µM; % is set by controls: 0 for no effect and ±100 for the full control effect; nearly all actives have a fitted effect of over 65% in size
* hit, by the source's call; ! = repeats disagree. Unless noted, calls come from the whole dose curve; as a rule, active = well fitted curve in the direction sought with a large enough effect; inconclusive = small, poorly fitted or top-dose-only effect, or another doubt; inactive = no such curve, though single readings can be large; an effect the other way counts as inactive or inconclusive.

What do the screens show for `Cc1c(NC(=S)NC(NC(=O)CC(C)C)C(Cl)(Cl)Cl)c(=O)n(-c2ccccc2)n1C` (stereo not given)?
Vif-A3F inh: 0%; TSHR antagonist: 13; Vif-A3G inh: -2%; VDR inh: -4%; PLK1 PBD inh: 1%

How did O=c1oc2ccccc2c(NC2CCCCC2)c1NS(=O)(=O)c1ccc(F)cc1 do in these assays?
Vif-A3F inh: 4%; TSHR antagonist: 36; Vif-A3G inh: 0%; VDR inh: inconclusive; PLK1 PBD inh: 3.4µM*

How did CCc1nc(N2CCCC(C)C2)c2oc3ccccc3c2n1 (stereo not given) do in these assays?
Vif-A3F inh: -28%; TSHR antagonist: 19; Vif-A3G inh: -12%; VDR inh: inconclusive; PLK1 PBD inh: 15µM*

How did CCN(CC)CCCNC(=O)CSc1nc2nc(C)c(Cc3ccccc3C)c(C)n2n1 do in these assays?
Vif-A3F inh: -1%; Vif-A3G inh: -4%; VDR inh: -8%

How did Cc1ccnc2ccc([N+](=O)[O-])cc12 do in these assays?
Vif-A3G inh: -5%

What do the screens show for `O=C(N/N=C/c1ccc[nH]1)c1ccc(Cl)cc1`?
Vif-A3F inh: inconclusive; TSHR antagonist: 7; Vif-A3G inh: -5%; VDR inh: -14%; PLK1 PBD inh: -4%

Results for Cc1ccc(C)c(NC(=O)Cn2c(=O)n(-c3ccccc3C)c(=O)c3c2c2cc(C)ccc2n3C)c1 ?
Vif-A3F inh: -1%; Vif-A3G inh: 4%; VDR inh: 11%

What do the screens show for `COc1ccc(-c2nc3scc(CCNS(=O)(=O)c4ccc(F)c(C(F)(F)F)c4)n3n2)cc1OC`?
Vif-A3F inh: 1%; Vif-A3G inh: 1%; VDR inh: 6%

How did COc1ccc(NS(=O)(=O)c2ccc(N3CCCC3)c(NC(=S)Nc3cccc(C)c3C)c2)cc1 do in these assays?
Vif-A3F inh: 10%; TSHR antagonist: 6; Vif-A3G inh: -1%; VDR inh: inconclusive; PLK1 PBD inh: 3.8µM*

What do the screens show for `O=C(Nc1nc2cc3c(cc2s1)OCCO3)C1=COCCO1`?
Vif-A3F inh: 2%; TSHR antagonist: -8; Vif-A3G inh: 2%; VDR inh: inconclusive; PLK1 PBD inh: 24µM*

Results for O=C(CSc1nnc(-c2cccc(S(=O)(=O)N3CCCC3)c2)n1-c1ccccc1)Nc1ccc(C(=O)O)cc1 ?
Vif-A3F inh: -14%; TSHR antagonist: -5; Vif-A3G inh: -2%; VDR inh: 0%; PLK1 PBD inh: 75µM*

What do the screens show for `CCOc1nc(NC2CCCC2)nc(N2CCC(C)CC2)n1`?
Vif-A3F inh: -25%; TSHR antagonist: 11; Vif-A3G inh: -1%; VDR inh: 79µM*; PLK1 PBD inh: 19µM*

How did CCc1cccc(C)c1NC(=O)Cn1cnc2c1c(=O)n(C)c(=O)n2C do in these assays?
Vif-A3F inh: 1%; Vif-A3G inh: 6%; VDR inh: -2%

What do the screens show for `CN(C)c1nc(=NCc2cccs2)ss1`?
Vif-A3F inh: -8%; Vif-A3G inh: -10%; VDR inh: inconclusive; PLK1 PBD inh: 5.3µM*

How did Nc1cc(S(=O)(=O)Nc2ccc(Cl)cc2)ccc1N1CCOCC1 do in these assays?
Vif-A3F inh: -6%; TSHR antagonist: -16; Vif-A3G inh: -6%; VDR inh: inconclusive; PLK1 PBD inh: 5.3µM*

Results for O=C(c1cc(Br)ccc1O)N(Cc1ccco1)Cc1cccs1 ?
Vif-A3G inh: -7%; VDR inh: inconclusive

How did COC(=O)c1ccc(C(=S)N2CCCCC2)cc1 do in these assays?
Vif-A3F inh: -16%; TSHR antagonist: -6; Vif-A3G inh: -5%; VDR inh: 35%; PLK1 PBD inh: -12%

How did COc1cc(F)ccc1S(=O)(=O)n1c(C)nc2ccccc21 do in these assays?
Vif-A3F inh: 4%; TSHR antagonist: -14; Vif-A3G inh: 0%; VDR inh: -6%; PLK1 PBD inh: -13%

What do the screens show for `Cc1ccc(Nc2nc3ccccc3c3nncn23)cc1C`?
Vif-A3F inh: -7%; Vif-A3G inh: -12%; VDR inh: 18%

How did CCCCC/C=C\C=C\[C@H](O)CCCCCCCC(=O)O do in these assays?
VDR inh: 2%

What do the screens show for `COc1ccccc1NC(=O)C(C/C=C(/C)Cl)C(C)=O` (stereo not given)?
Vif-A3F inh: 7%; TSHR antagonist: -12; Vif-A3G inh: 0%; VDR inh: 14%; PLK1 PBD inh: 30µM*

What do the screens show for `O=C(/C=C/c1ccccc1)COC(=O)c1ccccc1`?
Vif-A3F inh: inconclusive; Vif-A3G inh: inconclusive; VDR inh: 10µM*; PLK1 PBD inh: 0%

How did O=C1CC[C@@H](C(=O)N[C@@H](Cc2cnc[nH]2)C(=O)N[C@@H](Cc2c[nH]c3ccccc23)C(=O)N[C@@H](CO)C(=O)N[C@@H](Cc2ccc(O)cc2)C(=O)O)N1 do in these assays?
VDR inh: -3%

How did CCCCc1cn([C@@H](CCCCN)C(=O)N2CCNCC2)nn1 do in these assays?
Vif-A3F inh: -19%; TSHR antagonist: -3; Vif-A3G inh: -3%; VDR inh: -22%; PLK1 PBD inh: 21µM*

What do the screens show for `CCCCN(CC)Cc1c(O)ccc2c(-c3ccccc3)cc(=O)oc12`?
Vif-A3F inh: 1%; TSHR antagonist: -7; Vif-A3G inh: -7%; VDR inh: -13%; PLK1 PBD inh: 27µM*

What do the screens show for `Cc1cnc(CNc2ncncc2-c2ccccc2C(F)(F)F)cn1`?
VDR inh: -1%

How did C=C/C(C)=C/CC1C(=C)CCC2C(C)(C(=O)O)CCCC12C (stereo not given) do in these assays?
Vif-A3F inh: -6%; TSHR antagonist: -1; Vif-A3G inh: 0%; VDR inh: 11%; PLK1 PBD inh: 19µM*

How did Cc1cccc(-n2c(O)c(C=Nc3cccc(O)c3)c3ccccc3c2=O)n1 do in these assays?
Vif-A3F inh: 1%; TSHR antagonist: -9; Vif-A3G inh: 0%; VDR inh: inconclusive; PLK1 PBD inh: 15µM*

Results for Cc1c(Cl)cccc1Nc1ccccc1C(=O)O ?
Vif-A3F inh: -3%; TSHR antagonist: -11; Vif-A3G inh: -6%; VDR inh: 45µM*!; PLK1 PBD inh: -24%

What do the screens show for `O=C1/C(=C/c2ccco2)SC(=S)N1CC1CCCO1` (stereo not given)?
Vif-A3F inh: 4%; TSHR antagonist: 4; Vif-A3G inh: 0%; VDR inh: -3%; PLK1 PBD inh: -14%

How did COC(=O)c1cc(C)nc(Sc2ccccc2N)n1 do in these assays?
Vif-A3F inh: -21%; TSHR antagonist: 5; Vif-A3G inh: 3%; VDR inh: 5µM*; PLK1 PBD inh: 1.7µM*

What do the screens show for `Cc1c(Cl)cccc1NS(=O)(=O)c1ccc2c(c1)C1C=CCC1C(c1ccc(C(=O)O)cc1)N2` (stereo not given)?
Vif-A3F inh: -1%; TSHR antagonist: -13; Vif-A3G inh: 3%; VDR inh: inconclusive; PLK1 PBD inh: 11µM*

Screens: PubChem BioAssay, National Center for Advancing Translational Sciences (NCATS)
